The record followed here is PubChem BioAssay (NCATS).

Assay [1] can be described thus: qHTS assay for measurement of the activity of small molecule inhibitors on Zika virus induced Caspase-3 activity in human astrocytoma cells (AID 1224859). In short, it runs like this: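 A cell-based luminescent caspase-3/7 assay used SNB-19 cells infected with ZIKV (2 FFU/cell) for 6 h following 1 h compound pretreatment.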
For orientation: In qHTS, concentration-response curves come from the screen itself.

Assay [2] in a line: qHTS assay to identify small molecule inhibitors of chordoma cells - UCH-1 (AID 1259355). Also: nearly all actives have a fitted effect of over 55% in size. Also: potency is read from the fitted curve at half-maximal effect; series mostly up to about 46 µM. The method in brief: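 A 48hr growth-inhibition format: each drug tested at 15 concentrations together with added auranofin, camptothecin, doxorubicin, rubitecan and topotecan, with cell viability quantified as CellTiter-Glo luminescence.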
Assay [3] can be described thus: qHTS assay to identify small molecule inhibitors of chordoma cells - UCH-2 (AID 1259356). Also: series mostly up to about 46 µM.
The nature of assay [4]: P-glycoprotein substrates identified in KB-8-5-11 adenocarcinoma cell line, qHTS therapeutic library screen (AID 1346987). Also: nearly all actives have a fitted effect of over 65% in size. Also: potency is read from the fitted curve at half-maximal effect. In short, it runs like this: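 Luminescence from CellTiter-Glo, read 5 min after addition, quantified survival of KB-8-5-11 (P-gp-overexpressing) cells exposed to compounds for 72 h. AC50 was derived from concentration-response curves.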
Assay [5] can be described thus: NS1 protein of Zika virus - qHTS assay to identify small molecule inhibitors in human HEK 293 cells (AID 1347053). Also: series mostly up to about 46 µM; nearly all actives have a fitted effect of over 55% in size. In short, it runs like this: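 TR-FRET signal from two anti-ZIKV NS1 antibodies quantified NS1 in HEK 293 cells 24 h after MR766 infection at MOI = 0.5; compounds were added 1 h before virus. Uninfected cells and infected cells defined the NS1 normalization range.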

Assay [6] in a line: qHTS of pediatric cancer cell lines to identify multiple opportunities for drug repurposing: Primary screen for TC32 cells (AID 1347089). Also: nearly all actives have a fitted effect of over 60% in size. The method in brief: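 In the primary qHTS, MIPE compounds were tested at 11 concentrations (0.78 nM to 46 µM) and NPC compounds at 8 (0.59 nM to 46 µM) on TC32 cells for 48 h. CellTiter-Glo luminescence gave viability.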
The nature of assay [7]: qHTS of pediatric cancer cell lines to identify multiple opportunities for drug repurposing: Primary screen for DAOY cells (AID 1347090). Also: nearly all actives have a fitted effect of over 55% in size. Also: potency is read from the fitted curve at half-maximal effect. The method in brief:
(§1)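 Eight- or eleven-point concentration series, 48 h treatment at 37 degrees C in growth media; readout CellTiter-Glo luminescence. Potency and efficacy were taken from the concentration-response curves.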

A short description of assay [8]: qHTS of pediatric cancer cell lines to identify multiple opportunities for drug repurposing: Primary screen for SJ-GBM2 cells (AID 1347091). The method in brief:
as §1

Assay [9] in a line: qHTS of pediatric cancer cell lines to identify multiple opportunities for drug repurposing: Primary screen for A673 cells (AID 1347092). Also: nearly all actives have a fitted effect of over 45% in size. In short, it runs like this: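 48 h compound exposure, A673, 500-1,000 cells/well, 37 degrees C/5% CO2. MIPE: 11-point, 0.78 nM-46 µM; NPC: 8-point, 0.59 nM-46 µM (final). Readout CellTiter-Glo luminescence after 15 min RT.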
The nature of assay [10]: qHTS of pediatric cancer cell lines to identify multiple opportunities for drug repurposing: Primary screen for BT-37 cells (AID 1347094). Also: potency is read from the fitted curve at half-maximal effect. In short, it runs like this:
(§2)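 Primary screen of approved and investigational compounds on cells in growth media at 37 degrees C, 5% CO2. MIPE set at 11-point and NPC set at 8-point dilutions; viability scored by ATP-based luminescence at 48 hours.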

Assay [11] is described as follows: qHTS of pediatric cancer cell lines to identify multiple opportunities for drug repurposing: Primary screen for NB-EBc1 cells (AID 1347095). The method in brief:
as §2

Assay [12] is described as follows: qHTS of pediatric cancer cell lines to identify multiple opportunities for drug repurposing: Primary screen for SK-N-MC cells (AID 1347093). Also: potency is read from the fitted curve at half-maximal effect. The method in brief: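 Metabolically active cells were quantified by ATP-dependent luminescence (CellTiter-Glo, 15 min at room temperature) following 48 h treatment. Cells had been plated at 500-1,000 per well and settled for 5 h beforehand.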

Values without a mark were called inactive. Results filed as inconclusive are left out. The source made the active and inactive calls. Calls follow the shape of the dose curve; as a rule, active = well fitted curve in the direction sought with a large enough effect; inconclusive = small, poorly fitted or top-dose-only effect, or another doubt; inactive = no such curve, though single readings can be large; an effect the other way counts as inactive or inconclusive.

Turning to `NC(=S)N/N=C/c1cccnc1`, the compound was classed as inactive in assay [1]. Besides, the Potency entry in [2], in assay [3], in assay [4], in assay [5], in [6] and in [7] was “inactive” each time. Further, the Potency result in assay [8], in assay [9], in [10] and in assay [11] was “inactive” each time.

For the compound `NS(=O)(=O)c1cc(C(=O)O)cc(N2CCCC2)c1Oc1ccccc1`, in [1], the compound was called inactive. The Potency entry in assay [2], in assay [3], in [4], in [5], in [6] and in assay [7] was “inactive” throughout. The Potency entry in assay [8], in assay [10] and in [11] was “inactive” throughout.

As to `Cc1cc(CC(=O)O)c(C)n1-c1ccc(Cl)cc1`, the compound was classed as inactive in assay [1]. Also, the Potency entry in assay [2], in assay [3], in assay [4], in [5], in [6] and in [7] was “inactive” in each case. The Potency entry in assay [8], in assay [9] and in assay [11] was “inactive” throughout.

As to `CN(C)CCOC(=O)C(c1ccccc1)C1(O)CCCC1` (stereo not drawn), the compound was classed as inactive in assay [1]. The Potency entry in assay [2], in assay [3], in [4], in assay [5], in [6] and in assay [7] was “inactive” in each case. Moreover, the Potency entry in assay [8], in assay [12], in [10] and in [11] was “inactive” each time.

For `CCC(CC)(CC(=O)Nc1cccc(/C=C/c2nc(C3CCC3)cs2)c1)C(=O)O`, the call in [1] was inactive. Besides, the Potency entry in assay [2], in [3], in [4], in [5], in assay [6] and in assay [7] was “inactive” each time. The Potency entry in assay [8], in assay [9], in assay [10] and in [11] was “inactive” in each case.

On to `OC[C@H]1O[C@@H]2O[C@H]3[C@H](O)[C@@H](O)[C@@H](O[C@H]4[C@H](O)[C@@H](O)[C@@H](O[C@H]5[C@H](O)[C@@H](O)[C@@H](O[C@H]6[C@H](O)[C@@H](O)[C@@H](O[C@H]7[C@H](O)[C@@H](O)[C@@H](O[C@H]8[C@H](O)[C@@H](O)[C@@H](O[C@H]1[C@H](O)[C@H]2O)O[C@@H]8CO)O[C@@H]7CO)O[C@@H]6CO)O[C@@H]5CO)O[C@@H]4CO)O[C@@H]3CO`, for which the compound was called inactive in [1]. Further, the Potency entry in assay [2], in [3], in [4], in assay [5], in [6] and in assay [7] was “inactive” each time. Moreover, the Potency result in assay [8], in assay [12], in assay [10] and in assay [11] was “inactive” throughout.

As for `CN1CCN(c2c(F)cc3c(=O)c(C(=O)O)cn4c3c2SCC4)CC1`, the compound was called inactive in assay [1]. Further, the Potency entry in [2], in assay [3], in assay [4], in assay [5], in assay [6] and in assay [7] was “inactive” throughout. Besides, the Potency entry in [8], in assay [12], in assay [10] and in [11] was “inactive” each time.

Regarding `O=C(CCN1CCN2CCCC2C1)N1c2ccccc2Sc2ccc(Cl)cc21` (stereo not drawn), in [1], the call was inactive. Moreover, the Potency result in assay [2], in assay [3], in assay [4], in assay [5], in assay [6] and in [7] was “inactive” in each case. Further, the Potency entry in [8], in [12], in [10] and in assay [11] was “inactive” throughout.

Regarding `COc1cc(C(=O)N2CCCCCCC2)cc(OC)c1OC`, in assay [1], the compound was classed as inactive. The Potency entry in [2], in [3], in [4], in assay [5], in [6] and in [7] was “inactive” each time. Further, the Potency result in assay [8], in assay [12], in assay [10] and in [11] was “inactive” in each case.

`O=[N+]([O-])c1cccc(S(=O)(=O)NCCNS(=O)(=O)c2cccc([N+](=O)[O-])c2)c1`: in assay [1], the compound was classed as inactive. Also, the Potency entry in assay [2], in assay [3], in assay [4], in assay [5], in [6] and in assay [7] was “inactive” throughout. In addition, the Potency entry in assay [8], in assay [9], in assay [10] and in [11] was “inactive” each time.

In the case of `CCCCCCCCNC(C)C(O)c1ccc(SC(C)C)cc1` (stereo not drawn), in assay [1], the compound was classed as inactive. Also, the Potency is 35.5 µM (active) in [2], 11.6 µM (active) in assay [4], 16.8 µM (active) in assay [12] and 27.6 µM (active) in assay [10]. Besides, the Potency entry in [3] and in assay [6] was “inactive” in each case.

With `CO[C@]12C[C@@H](COC(=O)c3cncc(Br)c3)CN(C)[C@@H]1Cc1cn(C)c3cccc2c13`, in assay [1], the compound was classed as inactive. Besides, the Potency entry in [2], in assay [3], in assay [5], in assay [6], in assay [7] and in assay [8] was “inactive” each time. Further, the Potency result in assay [9], in assay [12], in [10] and in assay [11] was “inactive” throughout.

Regarding `CN1CCc2cccc3c2[C@H]1Cc1ccc(O)c(O)c1-3`, the compound was classed as inactive in assay [1]. For the same compound, the Potency entry in assay [2], in assay [3] and in assay [5] was “inactive” in each case.

As for `CC(CNC1CCCCC1)OC(=O)c1ccccc1` (stereo not drawn), the compound was called inactive in assay [1]. In addition, the Potency entry in assay [2], in assay [3], in assay [4], in [5], in [6] and in assay [7] was “inactive” in each case. Moreover, the Potency result in assay [8], in assay [10] and in assay [11] was “inactive” each time.

Take `CNCCc1ccccn1`: the outcome in assay [1] was inactive. For the same compound, the Potency result in assay [2], in assay [3], in [5], in assay [6], in assay [7] and in [8] was “inactive” in each case. Also, the Potency entry in assay [9], in [12], in [10] and in [11] was “inactive” each time.

For `COc1ccc(S(=O)(=O)N2c3ccc(Cl)cc3[C@@](O)(c3ccccc3Cl)[C@H]2C(=O)N2CCC[C@@H]2C(N)=O)cc1OC`, in [1], the call was inactive. The Potency result in assay [2], in assay [3], in assay [4], in assay [5], in assay [6] and in assay [7] was “inactive” throughout. For the same compound, the Potency entry in [8], in [10] and in assay [11] was “inactive” throughout.

For `CCc1oc2ccccc2c1C(=O)c1cc(Br)c(O)c(Br)c1`, the compound was classed as inactive in assay [1]. Moreover, the Potency entry in assay [2], in [3], in assay [4], in assay [5], in [6] and in [10] was “inactive” each time.

Consider `O=S(c1cc(Cl)cc(Cl)c1O)c1cc(Cl)cc(Cl)c1O`, for which, in assay [1], the compound was classed as inactive. The Potency entry in [2], in [3], in [4], in assay [5], in assay [6] and in assay [7] was “inactive” in each case. Also, the Potency result in assay [9] is “inactive”.

With `O=C1C(=O)c2ccccc2C(O)=C1C1CCC(c2ccc(Cl)cc2)CC1` (stereo not drawn), in assay [1], the result was inactive. The Potency entry in assay [2], in assay [3], in assay [5], in [6], in assay [7] and in assay [8] was “inactive” throughout. Also, the Potency result in [9] and in assay [12] was “inactive” throughout.

Regarding `O=C(O)C(Cc1cc(I)c(O)c(I)c1)c1ccccc1` (stereo not drawn), the result in [1] was inactive. Also, the Potency result in [2], in assay [3], in assay [4], in [5], in assay [6] and in assay [7] was “inactive” throughout. The Potency entry in [8], in assay [10] and in assay [11] was “inactive” throughout.

On to `CCCCN1C[C@H](O)[C@@H](O)[C@H](O)[C@H]1CO`, for which the result in assay [1] was inactive. The Potency result in [2], in [3], in assay [5], in [6], in assay [7] and in assay [8] was “inactive” each time. The Potency entry in assay [9], in assay [12], in [10] and in [11] was “inactive” in each case.

Consider `O=C(Nc1ncc([N+](=O)[O-])s1)c1cccs1`, for which the compound was called inactive in [1]. In addition, the Potency is 14.1 µM (active) in assay [2], 16.4 µM (active) in assay [4], 16.8 µM (active) in assay [7] and 24.6 µM (active) in [10]. The Potency result in assay [3] and in assay [5] was “inactive” each time.
